Hits are enriched below; roughly 1.4% of the tested compounds scored in any of these assays.
TCR activator = activators of T cell receptors | primary human leukocytes, anti-CD3, IL-2 HTRF, 48 h | Potency, µM (highest dose often 9.22 µM), for inactives: at the top dose activation of IL-2 secretion, usual class: activators | 330,000 tested, under 10 active | AID 504894; note: % of control where 0% means no effect
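48 hr co-incubation of compounds, a-CD3 beads and primary human leukocytes; IL-2 quantified homogeneously by HTRF with anti-IL-2 K and d2 conjugates.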
TSHR antagonist = blocks TSH signaling through the human TSH receptor | AID 504810 | activity change, negative = inhibition, % at 11.5 µM | 0.2% of 330,000 active | TSHR-expressing cells, TSH-stimulated cAMP HTRF, 2 h; hits give low values;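 active = activity change below a set negative limit, meaning inhibition stronger than a set level, cut at about -70% in these data; inconclusive = activity change between two set negative limits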; note: % is set by controls: 0 for no effect and ±100 for the full control effect
Target sequence (P16473 whole entry, looked up): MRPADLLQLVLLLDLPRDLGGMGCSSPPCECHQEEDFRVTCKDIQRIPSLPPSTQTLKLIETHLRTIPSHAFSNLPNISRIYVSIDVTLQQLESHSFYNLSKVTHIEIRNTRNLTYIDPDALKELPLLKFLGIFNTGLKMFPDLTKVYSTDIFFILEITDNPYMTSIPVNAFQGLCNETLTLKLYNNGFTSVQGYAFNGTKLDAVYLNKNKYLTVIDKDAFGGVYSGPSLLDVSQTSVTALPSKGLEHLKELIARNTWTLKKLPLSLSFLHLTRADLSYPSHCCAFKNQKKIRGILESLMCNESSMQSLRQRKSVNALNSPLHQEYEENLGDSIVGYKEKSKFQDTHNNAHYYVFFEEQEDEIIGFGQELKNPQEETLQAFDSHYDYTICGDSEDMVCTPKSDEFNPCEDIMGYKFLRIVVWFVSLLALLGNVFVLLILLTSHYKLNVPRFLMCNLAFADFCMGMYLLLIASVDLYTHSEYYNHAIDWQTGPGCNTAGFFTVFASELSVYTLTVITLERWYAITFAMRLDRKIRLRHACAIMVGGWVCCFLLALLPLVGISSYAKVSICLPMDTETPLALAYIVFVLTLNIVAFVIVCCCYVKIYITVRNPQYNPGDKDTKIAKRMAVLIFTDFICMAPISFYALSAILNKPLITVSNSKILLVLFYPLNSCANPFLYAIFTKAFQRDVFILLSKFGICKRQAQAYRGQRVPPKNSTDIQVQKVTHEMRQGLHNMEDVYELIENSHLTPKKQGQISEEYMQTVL
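Inhibition of cAMP made by TSHR-expressing cells under TSH stimulation (4nM final, EC80; 2 h, 37 deg C) is quantified with a one-step lysis HTRF kit, anti-cAMP cryptate versus cAMP-d2.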
N370S GC = inhibits or activates N370S mutant glucocerebrosidase; 0.092% of 330,000 active; P04062; Potency, µM (highest dose often 59.4 µM), inactives show top-dose activity change, negative = inhibition, usual class: inhibitors; N370S GC spleen homogenate, 4MU-glucoside fluorescence;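 note: potency is the fitted concentration of half-maximal effect; 0% = full enzyme activity and -100% = no enzyme basal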
GLS inhibitor = blocks human kidney-isoform glutaminase activity | O94925 | GLS enzymatic activity, qHTS titration | Potency, µM (series often up to 45.5 µM), without a hit: top-dose activity change, negative = inhibition, most hits filed as inhibitors | 0.21% of 410,000 active; note: potency is the fitted concentration of half-maximal effect; % is set by controls: 0 for no effect and ±100 for the full control effect
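Enzyme dispensed in phosphate buffer (45 mM, pH 8.2, 0.02% Tween-20), compounds pinned in, then 1 mM L-glutamine solution and the glutamate oxidase–HRP–Amplex Red mix added; fluorescence read immediately and again after 30 min at room temperature.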
BRCA1 expr act = increases BRCA1 expression; Potency, µM (doses to about 46.1 µM), for the others: at the top dose activation, usual class: activators; MCF7-BRCA1-FFLuc reporter, luminescence, 48 h; response scale: scaled: vehicle 0%, 10 µM genistein 100%; AID 624202; 1.1% of 380,000 active; note: potency is the fitted concentration of half-maximal effect; nearly all actives have a fitted effect of over 80% in size
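MCF7 cells carrying a BRCA1-firefly luciferase reporter (2000 cells/well, phenol-red free MEM) were attached for 2 h at 37 °C, then given compounds for 48 h. Luminescence was read 15 min after luciferase reagent; activity normalized to genistein (10 microM) and DMSO.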
p53 reactivation = re-activators of mutant p53 | H1299 p53-A138V BP100-luciferase reporter, luminescence, 24 h | Potency, µM (series often up to 92.2 µM), without a hit: at the top dose activity change, positive = activation, actives largely listed as activators | 0.063% of 320,000 active; note: potency is the fitted concentration of half-maximal effect; % of control where 0% means no effect; nearly all actives have a fitted effect of over 45% in size
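p53-null H1299 cells stably carrying temperature-sensitive p53-A138V and a BP100-luciferase reporter were pinned with compounds (4-point, 1:5 series) and held 24 hrs at 37 deg C. Luminescence was read 10 min after detection reagent.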
The depositor's hits bear a star; ? = inconclusive; nt = no result shown; [ ] = another dose, or the depositor's remark. Unless noted, calls come from the whole dose curve; as a rule, active = well fitted curve in the direction sought with a large enough effect; inconclusive = small, poorly fitted or top-dose-only effect, or another doubt; inactive = no such curve, though single readings can be large; an effect the other way counts as inactive or inconclusive.

SMILES	TCR activator	TSHR antagonist	N370S GC	GLS inhibitor	BRCA1 expr act	p53 reactivation
Cn1cccc1-c1nc2ccc(NC(=O)c3ccc([N+](=O)[O-])cc3)cc2[nH]1	4%	-9	3%	-7%	0%	0%
O=C(O)c1ccc(N/N=C/c2cc(Br)cs2)cc1	2%	-12	0%	8.9µM*	?	-7%
C=C(C)C1CCC(C)C(OC(C)=O)C1 (stereo not drawn)	nt	nt	-2%	nt	nt	nt
c1ccc(CCNc2ncnc3c2cnn3-c2ccccc2)cc1	4%[46.1 µM]	-23	28%	16%	4.5µM*	?
CCC(=O)Nc1cccc(-c2cc3ccccc3oc2=O)c1	nt	1	4%	10%	10µM*	5%
CCc1cc(C(c2ccccn2)N2CCN(C)CC2)c(NC(=O)c2ccccc2)s1 (stereo not drawn)	2%[46.1 µM]	-4	14µM*	3%	-11%	3%
C#C[C@@]1(OC(C)=O)CC[C@H]2[C@@H]3CCC4=CC(=O)CC[C@@H]4[C@H]3CC[C@@]21C	nt	nt	nt	0%	nt	nt
CN(C)c1cccc(C(=O)NC2CCCCCC2)c1	-5%	nt	8%	33%	10µM*	?
COc1ccccc1N1C(=O)c2cccc3c(Cl)ccc(c23)C1=O	-12%	-98*	-1%	79%	-26%	-6%
O=C(NC(=S)Nc1ccccc1)c1cccs1	4%	-6	3%	-3%	5.6µM*	?
CCN1CCN(c2cc(C)c3cc(NC(=O)c4cc(OC)cc(OC)c4)ccc3n2)CC1	7%	1	?	21%	6.3µM*	5%
O=C(Nc1cccc(Cl)c1)c1cnc[nH]1	-2%	8	3%	-3%	7.9µM*	?
CCC1(C)Cc2c(sc3nc(SC)n(Cc4ccccc4)c(=O)c23)CO1 (stereo not drawn)	-2%	-19	-5%	-3%	13µM*	11%
O=C(Cn1ccsc1=NC(=O)C(F)(F)F)c1ccccc1	4%	2	8%	3%	7.9µM*	19%
COc1ccc(CC(=O)N2CCc3ccccc32)cc1	9%[46.1 µM]	-23	6%	10%	8.9µM*	?
COc1cc([C@@H]2OC[C@@H]3[C@H]2CO[C@@H]3c2ccc3c(c2)OCO3)ccc1O	-4%	3	nt	19%	1%	1%
O=C(c1cc(-c2ccc(F)cc2)on1)N1CCCc2ccccc21	-5%	-18	-9%	0%	39%	10%
Cn1c(=O)n(Cc2ccccc2Cl)c(=O)c2c1[nH]c(=S)n2C	-7%	10	-2%	14µM*	-13%	-1%
Cc1cc(O)c2c(c1O)C(=O)[C@]13C(=C2O)C(=O)[C@@H]2[C@@H](O)[C@H]1[C@@H]1[C@H](O)[C@H]3C(=O)C3=C(O)c4c(O)cc(C)c(O)c4C(=O)[C@]312	-1%	-37	nt	6.3µM*	-56%	-2%
COc1ccc(-n2c(C)nn(CCOc3ccccc3)c2=O)cc1	5%	-1	-1%	-1%	10µM*	19%
COc1ccccc1C(=O)OCC(=O)Nc1ccc(N2CCCCC2)cc1	nt	nt	nt	nt	10%	nt
O=C(Nc1ccccc1F)c1ccc2ncsc2c1	-1%	2	-8%	2%	?	?
CC(/C=N/NC(=O)c1ccncc1)=C\c1ccc(C(C)C)cc1	-3%	-9	3%	-3%	8.9µM*	42%
NC(=O)C1CCN(C(=O)CCSc2ccc(Cl)cc2)CC1	3%	5	-1%	?	19%	0%
CCC(=O)Nc1ccc2c(c1)ncn2-c1ccc(C)cc1	-5%	-8	-4%	5%	2µM*	25%
SMILES	TCR activator	TSHR antagonist	N370S GC	GLS inhibitor	BRCA1 expr act	p53 reactivation
Cn1cc(Cl)c(C(=O)Nc2nc3ccccc3s2)n1	-23%	-12	5%	5%	47%	?
CN(C)c1ccc(/C=C(/C#N)C(=O)NCc2ccccc2)o1	6%[46.1 µM]	-4	0%	4%	10µM*	?
COc1ccc(-c2cc(-c3ccccc3)c(C#N)c(SCC(=O)O)n2)cc1	-12%	nt	nt	0%	-27%	nt
Cc1ccccc1NC(=O)Nc1ccc2c(c1)OCO2	3%	5	-2%	-7%	5.6µM*	27%
Cc1ccc(-n2ncc3c(NCCc4ccccc4)ncnc32)cc1C	nt	nt	nt	-3%	nt	nt
CCN(Cc1ccccc1)C(=O)Cn1c(=O)n(-c2cccc(C)c2)c(=O)c2c1c1cc(C)ccc1n2C	nt	nt	nt	-4%	-6%	nt
CCCCCc1ccc(-c2cn(Cc3ccc(C)cc3)nn2)cc1	-5%	-10	9%	-1%	0%	6%
Cc1nnc(NC(=O)c2ccccc2)s1	nt	nt	nt	0%	nt	nt
Cc1ccc(-n2nnnc2SCC(=O)NC(=O)Nc2ccc3c(c2)OCCO3)cc1	0%	0	-19%	16%	?	?
COc1cc(CNCCc2c[nH]c3ccccc23)ccc1OCc1ccc(F)cc1	0%	9	16µM*	27%	-84%	-12%
COc1ccccc1CNS(=O)(=O)c1ccc(-n2cccn2)cc1	0%	-111*	-7%	0%	-15%	-5%
Cc1ccc(-n2c(C)cc(/C=C3\SC(=O)NC3=O)c2C)cc1	-1%	-11	3%	-3%	?	?
CCOC(=O)c1ccc(-n2c(CCC(=O)O)ccc2-c2ccc(Br)cc2)cc1	nt	nt	nt	17%	nt	nt
Cc1ccc(-c2nc3ccsc3c(=O)o2)cc1	2%	-4	8%	11%	13µM*	?
O=C(OCC(=O)N1CCCCC1)c1c[nH]c2ccccc12	-8%	15	nt	5%	6.3µM*	?
C[N+]1(CC(=O)c2c3ccccc3cc3ccccc23)CCOCC1	nt	nt	nt	nt	3%	nt
O=C(c1ccccc1)N1CCC(=O)N1c1ccccc1	-1%	17	10%	3%	-7%	-1%
CCc1cc2c(cc3c(=O)n(CC(=O)NC(C)C)nc(CC)n32)s1	nt	nt	nt	1%	nt	nt
Cc1cc([N+](C)(C)C)cc(C)c1/C=C/c1ccnc2ccccc12	nt	nt	nt	nt	-71%	nt
CC1CCC(NC(=O)c2ccc3nc[nH]c3c2)CC1 (stereo not drawn)	3%	28	?	3%	11µM*	?
O=C(CSc1nnc(-c2ccccn2)o1)Nc1ccc(F)cc1	6%	19	0%	-4%	114%	?
c1ccc(Nc2nc(-c3ccoc3)nc3ccccc23)cc1	nt	nt	13µM*	nt	nt	nt
Cc1ccc(/C=N/NC(=O)c2cc(C)oc2C)cc1	1%	-7	-3%	-3%	73%	14%
COc1cccc(CC(=O)N2CCC(n3nccc3NC(=O)C3CC3)CC2)c1	-4%	6	-15%	9%	-18%	8%
O=C(Nc1nc(-c2ccccc2)cs1)c1ccccc1NS(=O)(=O)c1ccc(F)cc1	0%[46.1 µM]	-85*	-8%	22%	-62%	?
CC(Oc1ccc(Cl)cc1Cl)c1nc(-c2ccc(NC(=O)c3ccccn3)cc2)no1 (stereo not drawn)	-1%[46.1 µM]	11	-1%	4%	1.3µM*	?
